Inconclusive results are not listed. Activity calls are given as the source filed them. Unless noted, calls come from the whole dose curve; as a rule, active = well fitted curve in the direction sought with a large enough effect in the repeat runs; inconclusive = weak or mixed curves; inactive = no such curve, though single readings can be large; an effect the other way counts as inactive or inconclusive.

Results on 45 molecules are retold here after PubChem BioAssay (NCATS).

Experiment [1] can be described thus: Confirmation and Secondary Assay for Modulators of Hemoglobin Beta Chain Splicing at IVS2 654 locus (AID 910; active = well fitted curve in the direction sought with a large enough effect; an effect the other way counts as inactive or inconclusive;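 note: HeLa cells stably carrying EGFP split by mutant beta-globin IVS2-654 intron; per-well total GFP intensity by laser scanning cytometry after 2-day treatment; % of control where 0% means no effect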). In a few lines:
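Readout: per-well total peak green fluorescence (488 nm ex, 500–520 nm em) from objects 5–250 µm, reflecting correct splicing of an EGFP-654 reporter. Compounds were applied for 2 days at 37 °C to overnight-plated HeLa EGFP-654 cells; controls were DMSO and 500 nM IVS2-654 PNA.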

Experiment [2] is described as follows: Confirmation and Secondary Assay for Modulators of Hemoglobin Beta Chain Splicing at IVS2 705 locus (AID 930; active = well fitted curve in the direction sought with a large enough effect; an effect the other way counts as inactive or inconclusive;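 note: HeLa cells stably expressing the EGFP-705 splicing reporter; GFP fluorescence per well restored by corrected splicing of the IVS2-705 intron in EGFP; % of control where 0% means no effect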). Put shortly: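 HeLa EGFP-705 reporter; 500 cells/well, o/n 37C 5% CO2; cpd 2 d; 488 ex/500-520 em laser scan; total peak GFP intensity/well. Ref: 500 nM […] antisense PNA.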
A short description of experiment [3]: qHTS Assay for Lipid Storage Modulators (AID 1519; calls by dose curve; for activity change, negative = inhibition: % is set by controls: 0 for no effect and ±100 for the full control effect). Conditions: Drosophila S3 cells, BODIPY lipid droplet/cell ratio, laser cytometry, cells loaded with oleic acid; for activity change, negative = inhibition: at 57.5 µM (top of the series). Put shortly: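 Cells seeded at 5,000 per well were treated with compounds over a concentration series and loaded with oleic acid (400 uM, as added). Lipid droplet fluorescence (488 nm excitation, 500-530 nm channel) was read by laser-scanning cytometry and normalized to 20 uM Triacsin C.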

Experiment [4] concerns the target Cytochrome P450 2D6 (Homo sapiens) (UniProt P10635). Nature of the experiment: Cytochrome P450 family 2 subfamily D member 6 (CYP2D6) small molecule antagonists: luciferase biochemical (cell-free) qHTS assay (AID 1645840). For activity change, negative = inhibition: % is set by controls: 0 for no effect and ±100 for the full control effect. Note: nearly all actives have a fitted effect of over 55% in size. Note: potency is the fitted concentration of half-maximal effect. Put shortly: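 P450-Glo luminescent screen: recombinant CYP2D6 enzyme–proluciferin substrate mix preincubated with compound 10 min at room temperature, then NADPH regeneration added for 1 h at room temperature. Detection reagent added for 20 min; luciferin light read as relative luminescence units.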
A general note: qHTS replaces the single test concentration by a dilution series.

Experiment [5] concerns the target Cytochrome P450 2C9 (Homo sapiens) (UniProt P11712). Briefly: Cytochrome P450 family 2 subfamily C member 9 (CYP2C9) small molecule antagonists: luciferase biochemical (cell-free) qHTS assay (AID 1645842). For activity change, negative = inhibition: % is set by controls: 0 for no effect and ±100 for the full control effect. Note: nearly all actives have a fitted effect of over 55% in size. Note: potency is the fitted concentration of half-maximal effect. In a few lines: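 Luminescence, after 20 min with luciferin detection reagent, reflected CYP2C9 turnover during a 1 h NADPH-driven reaction at 37C. Enzyme-substrate mix contained 0.4% bovine serum albumin and was preincubated with compound 10 min at room temperature.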

Experiment [6] concerns the target Cytochrome P450 3A4 (Homo sapiens) (UniProt P08684). Nature of the experiment: Cytochrome P450 family 3 subfamily A member 4 (CYP3A4) small molecule antagonists: luciferase qHTS assay (AID 1645841). Note: nearly all actives have a fitted effect of over 45% in size. Note: potency is the fitted concentration of half-maximal effect. In a few lines: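 Luminescent CYP3A4 activity readout: compounds plus enzyme-substrate mix 10 min at room temperature, reaction started with NADPH regenerating system for 1 h, stopped with detection reagent, read after 20 min. Ketoconazole served as control.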

The mark [7] stands for this setting: measured here: cell count channel max response.
[8] abbreviates: measured here: lipid channel max response.

Chain of Cytochrome P450 2D6 (Homo sapiens) (P10635 whole entry, looked up): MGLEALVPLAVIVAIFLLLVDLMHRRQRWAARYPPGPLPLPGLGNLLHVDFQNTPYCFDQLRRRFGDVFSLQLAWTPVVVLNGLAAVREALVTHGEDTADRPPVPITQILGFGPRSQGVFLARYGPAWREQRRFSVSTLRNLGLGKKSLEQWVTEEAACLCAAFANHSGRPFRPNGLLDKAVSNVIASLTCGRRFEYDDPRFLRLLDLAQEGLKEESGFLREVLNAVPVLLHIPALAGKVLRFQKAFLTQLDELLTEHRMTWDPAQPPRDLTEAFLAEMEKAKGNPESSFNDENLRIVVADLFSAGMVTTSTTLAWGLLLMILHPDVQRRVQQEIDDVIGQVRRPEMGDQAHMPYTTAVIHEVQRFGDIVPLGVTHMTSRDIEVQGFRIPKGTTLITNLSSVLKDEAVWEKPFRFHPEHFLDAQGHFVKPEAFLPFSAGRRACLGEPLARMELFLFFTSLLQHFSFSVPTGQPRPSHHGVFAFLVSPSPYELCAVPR
Chain of Cytochrome P450 2C9 (Homo sapiens) (P11712 whole entry, looked up): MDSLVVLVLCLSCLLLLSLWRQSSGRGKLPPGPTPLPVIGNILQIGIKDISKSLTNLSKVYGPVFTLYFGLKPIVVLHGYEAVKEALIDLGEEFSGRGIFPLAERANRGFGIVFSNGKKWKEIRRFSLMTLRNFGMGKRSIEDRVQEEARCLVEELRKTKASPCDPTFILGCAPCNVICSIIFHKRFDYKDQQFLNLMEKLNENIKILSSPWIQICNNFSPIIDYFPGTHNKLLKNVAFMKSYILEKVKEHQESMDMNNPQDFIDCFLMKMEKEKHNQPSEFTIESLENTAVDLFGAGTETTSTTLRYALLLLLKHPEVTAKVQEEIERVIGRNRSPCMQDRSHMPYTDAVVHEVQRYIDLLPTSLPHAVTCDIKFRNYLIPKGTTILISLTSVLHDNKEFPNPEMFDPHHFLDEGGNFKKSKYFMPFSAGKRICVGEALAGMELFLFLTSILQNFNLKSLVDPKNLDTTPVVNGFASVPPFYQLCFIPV
Chain of Cytochrome P450 3A4 (Homo sapiens) (P08684 whole entry, looked up): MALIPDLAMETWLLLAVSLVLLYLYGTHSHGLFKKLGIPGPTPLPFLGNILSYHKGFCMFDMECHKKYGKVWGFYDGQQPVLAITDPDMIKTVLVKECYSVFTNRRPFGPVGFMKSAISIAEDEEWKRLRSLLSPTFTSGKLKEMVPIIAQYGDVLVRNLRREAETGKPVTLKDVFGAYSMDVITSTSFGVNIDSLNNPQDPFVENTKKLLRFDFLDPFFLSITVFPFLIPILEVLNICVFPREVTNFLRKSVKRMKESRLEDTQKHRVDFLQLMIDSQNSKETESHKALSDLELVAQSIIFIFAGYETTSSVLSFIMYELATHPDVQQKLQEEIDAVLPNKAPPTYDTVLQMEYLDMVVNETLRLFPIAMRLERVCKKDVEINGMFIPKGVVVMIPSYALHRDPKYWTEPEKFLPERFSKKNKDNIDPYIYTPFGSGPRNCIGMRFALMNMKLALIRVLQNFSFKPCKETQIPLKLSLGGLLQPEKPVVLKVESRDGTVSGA

`CC(=O)OC1CC[C@@]2(C)C3CC(=O)[C@]4(C)C(C(C)=O)=CCC4C3CC[C@H]2C1` (some centres not stated): the Potency entry in experiment [1] and in experiment [2] was “inactive” in each case. Besides, in experiment [3], the activity change, negative = inhibition is -12.8% (inactive). Further, the figures for the max response in experiment [3] (setting [7]) and in experiment [3] (setting [8]) were 4.87% and -10%, respectively.

`CCOC(=O)c1csc(-n2nc(-c3ccc(F)c(F)c3)c(Cc3ccc(S(N)(=O)=O)cc3)c2N)n1`: the Potency entry in experiment [4] is “inactive”.

With `COc1ccc(C(=O)NC(c2ccc(Cl)cc2)c2cc(Cl)c3cccnc3c2O)cc1` (configuration not stated), the Potency entry in experiment [4] is “inactive”.

Regarding `CCOC(=O)c1sc(NC(=O)c2c(-c3ccccc3)c(-c3ccccc3)nn(C)c2=O)nc1C`, the Potency result in experiment [4] was “inactive”.

`NCC1O[C@@H](O[C@H]2C(O)C(O[C@@H]3C(O[C@H]4OC(CO)C(O)C(O)C4N)C(N)CC(N)[C@H]3O)O[C@@H]2CO)C(N)C(O)C1O` (some centres not stated): in experiment [2], the Potency entry was “inactive”. For the same molecule, the activity change, negative = inhibition in experiment [3] was 10.8% (inactive). The max response worked out at 18.8% in experiment [3] (setting [7]) and 35.3% in experiment [3] (setting [8]).

Take `COC(=O)[C@H]1C(OC)[C@@H](OC(=O)c2cc(OC)c(OC)c(OC)c2)C[C@@H]2CN3CCc4c([nH]c5cc(OC)ccc45)[C@H]3C[C@H]21` (some centres not stated): the Potency result in experiment [2] is “inactive”. In experiment [3], the activity change, negative = inhibition was 8.9% (inactive). Moreover, the max response amounted to 4.56% in experiment [3] (setting [7]) and 13.7% in experiment [3] (setting [8]).

As to `C#C[C@]1(O)CC[C@@H]2[C@@H]3CCC4=CCCC[C@@H]4[C@H]3C(=C)C[C@@]21CC`, in experiment [4], the Potency entry is “inactive”.

As for `Cc1nc2c3ccccc3nc(NNC(=O)CCC(=O)N3CCN(c4ccccc4F)CC3)n2n1`, in experiment [4], the Potency result is “inactive”.

On to `Cc1ccc(C)c(NC(=O)Cn2cc(C(=O)c3ccco3)c3ccccc32)c1`, for which, in experiment [4], the Potency was 0.425 µM (active).

Turning to `CC12CCC3(C)C(=CC(=O)[C@@H]4C5(C)CC[C@H](O[C@H]6O[C@H](C(=O)O)C(O)C(O)[C@H]6O[C@@H]6O[C@H](C(=O)O)C(O)C(O)C6O)C(C)(C)[C@@H]5CCC43C)[C@@H]1C[C@@](C)(C(=O)O)CC2` (some centres not stated), the Potency result in experiment [4] is “inactive”.

On to `Cc1onc(-c2c(F)cccc2Cl)c1C(=O)Cl`, for which the Potency result in experiment [4] is “inactive”.

Take `CCOC(=O)c1ccc(NC(=O)CCn2c(=O)c3cccn3c3cccnc32)cc1`: in experiment [4], the Potency entry is “inactive”.

As to `COc1ccc(-c2nc3n(n2)C(c2ccc(OC)c(OC)c2)C(C(=O)Nc2cccnc2)=C(C)N3)cc1` (configuration not stated), the Potency result in experiment [4] was “inactive”.

For the molecule `C=Cc1ccc(Cn2c(SCC(=O)N3CCN(c4ccc(F)cc4)CC3)nc3ccccc32)cc1`, the Potency entry in experiment [4] is “inactive”.

With `CCc1ccc(C(=O)c2cn(CC(=O)Nc3ccc(OC)c(OC)c3)c3ccc(C)cc3c2=O)cc1`, the Potency entry in experiment [4] is “inactive”.

As for `COc1cccc(CNCc2cccn2-c2nnc(N3CCN(c4ccccc4)CC3)s2)c1`, in experiment [4], the Potency is 3.38 µM (active).

In the case of `O=C(O)c1ccc(Cc2c(-c3cccc(-c4ccccc4)c3)[nH]n(-c3nc(C(=O)O)cs3)c2=O)cc1`, in experiment [4], the Potency is 9.52 µM (active).

With `Cc1ccccc1CNC(=O)CCCn1c(=O)c2cccn2c2cccnc21`, the Potency in experiment [4] was 8.49 µM (active).

On to `CC1=CC(O)=NS(=O)(=O)O1`, for which the Potency result in experiment [4] is “inactive”.

Consider `Cn1c(=O)c2c(nc(CN3CCN(C(=O)C4CC4)CC3)n2Cc2cccc(F)c2)n(C)c1=O`, for which the Potency result in experiment [4] is “inactive”.

With `CCCCC1CCC(CCCC(C)CCC(=O)O)CC1` (configuration not stated), the Potency entry in experiment [4] was “inactive”.

Consider `Cc1cc(Cl)ccc1NC(=O)CCCn1nc(C)c2c(C)n(-c3ccccc3)nc2c1=O`, for which, in experiment [4], the Potency result was “inactive”.

Turning to `COc1ccc(NC(=O)Cn2ccn(-c3ccc(C)c(C)c3)c(=O)c2=O)cc1Cl`, the Potency entry in experiment [4] is “inactive”.

With `CC(O)CNC(=O)C(=O)Nc1c2c(nn1-c1ccc(Cl)cc1)CSC2` (configuration not stated), the Potency result in experiment [4] is “inactive”.

`CC(CN(C)C)CN1c2ccccc2Sc2ccccc21` (configuration not stated): the Potency entry in experiment [1] and in experiment [2] was “inactive” in each case. For the same molecule, the activity change, negative = inhibition in experiment [3] was 6.07% (inactive). Moreover, the results for the max response in experiment [3] (setting [7]) and in experiment [3] (setting [8]) were -0.564% and 10.9%, respectively.

As to `CCC(C)C(=O)OC1CC(C)C=C2C=CC(C)C(CCC3CC(O)CC(=O)O3)C21` (configuration not stated), the Potency entry in experiment [1] and in experiment [2] was “inactive” throughout. Also, the activity change, negative = inhibition in experiment [3] is 5.56% (inactive). Moreover, the max response in experiment [3] (setting [7]) was found to be 0.727%; in experiment [3] (setting [8]), 5.38%.

As to `CC(=O)OC1CCC2(C)C3=C(CCC2C1(C)C)[C@]1(C)CCC(C(C)CCC=C(C)C)[C@]1(C)CC3` (some centres not stated), the Potency result in experiment [1] and in experiment [2] was “inactive” in each case. Also, in experiment [3], the activity change, negative = inhibition was -0.993% (inactive). The results for the max response in experiment [3] (setting [7]) and in experiment [3] (setting [8]) were 20.7% and 23.4%, respectively.

On to `COc1ccc(-c2nc(SCC(=O)Nc3ccc4c(c3)OCO4)c(-c3ccc(OC)cc3)[nH]2)cc1`, for which, in experiment [4], the Potency is 5.35 µM (active).

For the molecule `Cc1ccc(Cn2ccnc2SCC(=O)Nc2nc3ccccc3s2)cc1`, the Potency in experiment [4] is 10.7 µM (active).

Regarding `Cc1cc(C)cc(NC(=O)Cn2c(=O)n(-c3ccc(C)c(C)c3)c(=O)c3oc4ccccc4c32)c1`, the Potency in experiment [4] was 0.425 µM (active).

For the molecule `CN1CCCC1c1cccnc1` (configuration not stated), in experiment [2], the Potency result is “inactive”. Further, the activity change, negative = inhibition in experiment [3] is 7.69% (inactive). In addition, the max response turned out to be 11.9% in experiment [3] (setting [7]) and 23.7% in experiment [3] (setting [8]).

As to `CNC(=O)c1ccc(CSc2nc3ccncc3n2Cc2ccc(C)cc2)cc1`, the Potency in experiment [4] is 13.5 µM (active).

Consider `CC(C)CCCC(C)C1CCC2C3C(=O)C=C4CC(O)CC[C@@]4(C)C3CC[C@@]12C` (some centres not stated), for which the Potency entry in experiment [1] and in experiment [2] was “inactive” throughout. Also, the activity change, negative = inhibition in experiment [3] was -2.06% (inactive). Also, the max response in experiment [3] (setting [7]) worked out at 8.46%; in experiment [3] (setting [8]), 5.18%.

`CN(C)S(=O)(=O)c1ccc(S(=O)(=O)N(Cc2ccccc2Cl)C[C@@H]2CCCO2)cc1`: in experiment [4], the Potency result was “inactive”. Besides, the Potency in experiment [5] is 9.52 µM (active).

Turning to `C[S+](=O)([O-])Nc1ccc(-c2ccc3nc(-c4ccc(OC(F)(F)F)cc4)[nH]c3c2)cc1`, the Potency entry in experiment [4] and in experiment [6] was “inactive” in each case.

With `COCCOc1nc(N)c2[nH]c(=O)n(Cc3ccc(C(=O)O)cc3)c2n1`, the Potency entry in experiment [4] and in experiment [5] was “inactive” in each case.

Consider `CCOc1ccc(NC(=O)Cn2cc(C(=O)c3cccs3)c3ccccc32)cc1`, for which the Potency result in experiment [4] was “inactive”. For the same molecule, the Potency in experiment [5] is 1.69 µM (active).

With `COc1cc(=O)n2c(c1C(=O)NCc1ccc3c(c1)OCO3)CCN(C(=O)c1ccc(C)cc1C)CC2`, the Potency is 10.7 µM (active) in experiment [4] and 19 µM (active) in experiment [5].

With `COc1ccc(CNC(=O)Cn2c(SCC(=O)Nc3ccc(C)c(C)c3)nc3ccccc32)cc1`, the Potency result in experiment [4] is “inactive”. In addition, the Potency in experiment [5] is 2.39 µM (active).

For `CCC(C)Nc1cc(C(=O)NC2CC3CCC(C2)N3c2ccc(C(=O)C3CC3)cn2)c(C)cc1C(N)=O` (configuration not stated), in experiment [4], the Potency result was “inactive”. The Potency in experiment [5] is 8.49 µM (active).

As for `Cc1ccc(-n2nc3c(N4CCCC(C(=O)NCc5ccccc5C)C4)nnc(C)c3c2C)cc1` (configuration not stated), the Potency is 9.52 µM (active) in experiment [4], 1.69 µM (active) in experiment [6] and 2.68 µM (active) in experiment [5].

Consider `COc1cc(C(=O)NC(c2ccccc2Cl)c2cc(Cl)c3cccnc3c2O)cc(OC)c1OC` (configuration not stated), for which the Potency result in experiment [4] was “inactive”. In addition, the Potency in experiment [5] is 15.1 µM (active).

Take `CCOC(=O)c1cnc2ccc(OC)cc2c1NCCc1ccc(OC)c(OC)c1`: the figures for the Potency in experiment [4] and in experiment [5] were 2.39 µM (active) and 0.849 µM (active), respectively.

On to `COc1ccc(-n2nc3c(N4CCCC(C(=O)NCCc5ccccc5C)C4)nnc(C)c3c2C)cc1` (configuration not stated), for which the Potency is 2.68 µM (active) in experiment [4] and 0.674 µM (active) in experiment [5].

Turning to `CCOC(=O)c1ccc(N2C(=O)c3n[nH]c(-c4ccco4)c3C2c2ccc(C)cc2)cc1` (configuration not stated), the Potency entry in experiment [4] was “inactive”. In addition, in experiment [5], the Potency was 2.39 µM (active).
